According to PMC5540273 (PLoS ONE, 2017):

Legend:
Conditions in all cases: concentration: 1 μM,replicates: in singlicate; n = 1
HASPIN = tested on: T1, HASPIN
T1 construct: gene GSG2

HCK = tested on: HCK
HIPK1 = tested on: HIPK1
HIPK2 = tested on: HIPK2
HIPK3 = tested on: HIPK3
HIPK4 = tested on: HIPK4
HPK1 = tested on: HPK1
HUNK = tested on: HUNK
ICK = tested on: ICK
IGF1R = tested on: IGF1R
IKK-alpha = tested on: T2, IKK-alpha
T2 construct: gene CHUK

IKK-beta = tested on: T3, IKK-beta
T3 construct: gene IKBKB

IKK-epsilon = tested on: T4, IKK-epsilon
T4 construct: gene IKBKE

INSRR = tested on: INSRR
INSR = tested on: INSR
IRAK1 = tested on: IRAK1
IRAK3 = tested on: IRAK3
IRAK4 = tested on: IRAK4
ITK = tested on: ITK
[1] = tested on: JAK1(JH1domain-catalytic)
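Further: KINOMEscan kinase panel screen.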

SMILES | %Inh (HASPIN) | %Inh (HCK) | %Inh (HIPK1) | %Inh (HIPK2) | %Inh (HIPK3) | %Inh (HIPK4) | %Inh (HPK1) | %Inh (HUNK) | %Inh (ICK) | %Inh (IGF1R) | %Inh (IKK-alpha) | %Inh (IKK-beta) | %Inh (IKK-epsilon) | %Inh (INSRR) | %Inh (INSR) | %Inh (IRAK1) | %Inh (IRAK3) | %Inh (IRAK4) | %Inh (ITK) | %Inh [1]
CC(=O)Nc1ccc(-c2cc3ncnc(SCC(=O)O)c3s2)cc1 | 13% | 15% | 96.7% | 97.5% | 95.1% | 95.6% | 11% | 0% | 60% | 0% | 0% | 0% | 0% | 10% | 0% | 78% | 52% | 0% | 2% | 0%
NC(=O)Nc1sc(-c2ccc(F)cc2)cc1C(N)=O [GW789449] | 3% | 47% | 40% | 34% | 31% | 2% | 48% | 0% | 15% | 2% | 78% | 100% | 0% | 10% | 37% | 41% | 15% | 12% | 26% | 91.4%
CC(C)c1nc(-c2cccc(NS(=O)(=O)c3ccccc3)c2)c(-c2ccnc(Nc3ccc4c(c3)CN(C)CC4)n2)s1 [GSK1649598] | 0% | 99.7% | 75% | 58% | 69% | 93.6% | 88% | 3% | 36% | 0% | 2% | 15% | 42% | 0% | 35% | 65% | 10% | 16% | 47% | 25%
C[C@@H](Oc1cc(-n2cnc3cc(-c4cnn(C)c4)ccc32)sc1C(N)=O)c1ccccc1Cl [GSK580432] | 0% | 64% | 20% | 0% | 4% | 1% | 91.3% | 0% | 0% | 0% | 0% | 8% | 4% | 1% | 0% | 45% | 34% | 25% | 23% | 0%
CCN1CCN(CCCC(=O)Nc2n[nH]c3nc(-c4ccc(O)cc4)c(Br)cc23)CC1 [SB-731579] | 0% | 0% | 75% | 57% | 0% | 0% | 8% | 0% | 93.3% | 0% | 0% | 0% | 0% | 0% | 0% | 0% | 0% | 0% | 98.8% | 23%
Cc1nnc(-c2ccc3occ(-c4ccc(S(C)=O)cc4)c3n2)o1 (stereo not shown) | 6% | 0% | 46% | 0% | 0% | 0% | 0% | 0% | 0% | 10% | 0% | 0% | 0% | 0% | 0% | 0% | 0% | 0% | 8% | 8%
O=c1[nH]cc(-c2ccc(O)cc2)c2sc(-c3ccncc3)cc12 [GSK1033723] | 88% | 0% | 67% | 72% | 90.1% | 22% | 44% | 0% | 0% | 0% | 0% | 0% | 9% | 0% | 100% | 59% | 1% | 5% | 0% | 35%
Cl.Cl.NC[C@H](CC1CCCCC1)NC(=O)c1ccc(-c2ccnc3[nH]ccc23)s1 [GSK1581428] | 88% | 0% | 98.7% | 96.1% | 98.9% | 94.2% | 78% | 0% | 11% | 0% | 31% | 72% | 31% | 100% | 5% | 57% | 13% | 6% | 5% | 56%
